Experimental data reported in PubChem BioAssay (NCATS).
Where “and” joins values, the source holds several entries; their conditions need not be identical. Equal entries are not always repeated. Results filed as inconclusive are left out. Calls of active or inactive are those of the source. Unless noted, calls come from the whole dose curve; as a rule, active = well fitted curve in the direction sought with a large enough effect; inconclusive = small, poorly fitted or top-dose-only effect, or another doubt; inactive = no such curve, though single readings can be large; an effect the other way counts as inactive or inconclusive.

Assays:
[1] = Cellular Toxicity (caspase-3) HepG2 (AID 654);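 note: cells exposed to compound for 16 hours before reading; 0% = DMSO alone and 100% = caspase signal from 100 µM tamoxifen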
How it was run: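 Caspase 3/7 activation is measured as a luminescence increase (aminoluciferin substrate) after 16 h compound exposure of human hepatocarcinoma HepG2 cells. AC50 values are Hill fits, scaled between DMSO baseline and 100 uM tamoxifen stimulation.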

[2] = Cellular Toxicity (caspase-3) SK-N-SH (AID 661);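 note: 0% = DMSO basal and 100% = 10 µM staurosporine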
How it was run: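 Caspase 3/7 activation was read by luminogenic substrate cleavage after 16 hour treatment of SK-N-SH cells. Signal was scaled between DMSO and 10 uM staurosporine, and concentration-response data were fitted with the Hill equation for AC50.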

[3] = Cellular Toxicity (caspase-3) Hek293 (AID 664); conditions: HEK293 caspase-3 activation, DMSO = 0%, 100 µM tamoxifen = 100%; at 92.2 µM (top of the series);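 note: cells exposed to compound for 16 h at 37 °C before readout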
How it was run: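 Concentration-response qHTS: caspase 3/7 activation measured by luminescent aminoluciferin substrate cleavage after 16 h compound exposure of Hek 293 cells. AC50 from Hill equation, with DMSO as basal and 100 uM tamoxifen as 100%.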

[4] = Cellular Toxicity (caspase-3) N2a (AID 665);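 note: compound exposure lasted 16 h at 37 °C before readout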
How it was run: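 Caspase-3/7 activation measured as luminescence from Caspase-Glo reagent (1 h, room temperature) after 16 h compound exposure of mouse N2a cells. AC50 values from Hill-equation concentration-response, scaled between DMSO and 10 uM staurosporine.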

[5] = Cellular Toxicity (caspase-3) NIH 3T3 (AID 666);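 note: caspase signal read after 16 h compound exposure; 0% = DMSO basal and 100% = 100 µM tamoxifen stimulation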
How it was run: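 Caspase-Glo 3/7 luminescence reported caspase activation in 1000 NIH 3T3 cells/well after 16 h compound exposure at 37 C. DMSO set basal and 100 uM tamoxifen set 100% stimulation; concentration-response modeled with the Hill equation for AC50.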

[6] = Cellular Toxicity (caspase-3) Renal Proximal Tubule (AID 667);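 note: cells exposed to compound for 16 hours at 37 °C before detection; 0% = DMSO basal and 100% = 10 µM staurosporine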
How it was run: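 Caspase 3/7 activation measured by luminescent aminoluciferin release in primary rat proximal tubule cells after 16 hr compound exposure at 37 °C. AC50 from Hill-fitted concentration-response, scaled between DMSO and 10 uM staurosporine.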

[7] = MultiTox-Fluor Cytotoxicity Assay - LYMP1-003 - Dead Cells (AID 961);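 note: 0% = DMSO and 100% = tetraoctylammonium bromide; nearly all actives have a fitted effect of over 70% in size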
How it was run: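 Acute toxicity is scored as increased dead-cell protease activity in human lymphoblastoid LYMP1-003 cells after 16 h compound exposure in complete culture medium. Activity is normalized to DMSO basal and 15 uM tetraoctylammonium bromide as full response.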

[8] = Cell Viability - LYMP2-003 (AID 965);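 note: cells exposed to compounds for 24 h before reading; 0% = DMSO only and full effect = 92 µM tetraoctylammonium bromide; nearly all actives have a fitted effect of over 50% in size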
How it was run: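 CellTiter-Glo luminescence quantified ATP loss after 24 h compound treatment of LYMP2-003 lymphoblastoid cells at 37 C. Titration series were fitted with the standard Hill equation to give AC50.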

[9] = Cell Viability - LYMP2-009 (AID 968);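 note: 0% = DMSO alone and the full-kill end = tetraoctylammonium bromide at 92 µM; nearly all actives have a fitted effect of over 55% in size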
[10] = Cell Viability - LYMP2-013 (AID 970);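 note: 0% = DMSO only and full inhibition = tetraoctylammonium bromide control; nearly all actives have a fitted effect of over 55% in size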
How it was run: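 qHTS cytotoxicity: ATP-dependent luminescence (CellTiter-Glo, 30 min room temperature) read after 24 h compound exposure at 37 C of 2500 LYMP2-013 lymphoblastoid cells per well. Concentration-response fitted with Hill equation to give AC50.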

[11] = Cell Viability - LYMP2-025 (AID 976);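 note: plate controls were DMSO only for no effect and tetraoctylammonium bromide control for full effect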
How it was run: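 Cytotoxicity read as loss of intracellular ATP (luciferase luminescence) after 24 h compound treatment at 37 C. Uses LYMP2-025 lymphoblastoid cells in 1536-well format; Hill-equation modelling gives AC50; tetraoctylammonium bromide as positive control.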

[12] = Cell Viability - LYMP2-006 (AID 978); note: % is set by controls: 0 for no effect and ±100 for the full control effect; nearly all actives have a fitted effect of over 60% in size
How it was run: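 Potency values are Hill-fit AC50s for decreases in intracellular ATP (CellTiter-Glo luminescence). LYMP2-006 lymphoblastoid cells, 2500 per well, were exposed to compound in complete culture medium for 24 hr at 37 C.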

[13] = Cell Viability - LYMP2-007 (AID 979);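 note: cells exposed to compound for 24 h before reading; 0% = DMSO only and the negative end = 92 µM tetraoctylammonium bromide; nearly all actives have a fitted effect of over 60% in size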
How it was run: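 AC50 values come from Hill-equation fits of luminescent intracellular ATP (CellTiter-Glo, 30 min, room temperature) following 24 h compound exposure at 37 C. Cells: LYMP2-007 lymphoblastoid line, 2500 per well, in complete culture medium.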

[14] = Cell Viability - LYMP2-008 (AID 980); note: % is set by controls: 0 for no effect and ±100 for the full control effect; nearly all actives have a fitted effect of over 60% in size
How it was run: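 Cytotoxicity determined from ATP-dependent luciferase luminescence (CellTiter-Glo) following 24 h compound exposure of human lymphoblastoid LYMP2-008 cells at 37 C. Concentration-response data fitted to the Hill equation to give AC50.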

[15] = Cell Viability - LYMP1-002 - Assay at 24 hr (AID 993); note: % is set by controls: 0 for no effect and ±100 for the full control effect
How it was run: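 qHTS cytotoxicity at 24 h: CellTiter-Glo ATP luminescence in lymphoblastoid line LYMP1-002 incubated with compound at 37 °C. Concentration-response modeled with the Hill equation for AC50; tetraoctylammonium bromide served as positive control.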

[16] = qHTS Assay for Identification of Small Molecule Inducers of Hypoxia Response (AID 2120; active = well fitted curve in the direction sought with a large enough effect in the signal ratio, with a control signal flat, not every such curve was filed as active; the % refers to the signal ratio; note: 0% is about no effect)
How it was run: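 Reporter induction read as the CCF4 blue/green (460nm/530nm) emission ratio after 2.5 h dye loading at room temperature. ME-180 HRE-beta-lactamase cells received titrated compounds for 17 h at 37 degrees Celsius; AC50 values derived.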

[17] = molecular target: Peroxisome proliferator-activated receptor alpha (Homo sapiens) (UniProt Q07869); test: qHTS assay for small molecule agonists of the peroxisome proliferator-activated receptor alpha (PPARalpha) signaling pathway (AID 651778); conditions: PathHunter PPARalpha complementation, chemiluminescence, 6 h; stronger effect = higher value; note: % of control where 0% means no effect
Sequence of Peroxisome proliferator-activated receptor alpha (Homo sapiens) (Q07869 whole entry, looked up): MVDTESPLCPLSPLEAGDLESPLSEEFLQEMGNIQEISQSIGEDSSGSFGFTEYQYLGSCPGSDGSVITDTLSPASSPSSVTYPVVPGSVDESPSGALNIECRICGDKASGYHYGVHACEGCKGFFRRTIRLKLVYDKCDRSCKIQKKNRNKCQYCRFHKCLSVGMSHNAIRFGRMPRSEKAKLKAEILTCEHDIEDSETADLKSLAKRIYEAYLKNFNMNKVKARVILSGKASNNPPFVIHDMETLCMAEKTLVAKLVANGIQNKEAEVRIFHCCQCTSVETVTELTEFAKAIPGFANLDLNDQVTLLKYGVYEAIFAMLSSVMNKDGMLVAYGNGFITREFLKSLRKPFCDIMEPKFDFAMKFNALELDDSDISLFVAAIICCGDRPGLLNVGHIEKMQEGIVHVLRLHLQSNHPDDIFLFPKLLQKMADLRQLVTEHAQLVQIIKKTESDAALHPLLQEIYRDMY
How it was run: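 Cells plated at 2,000/well and held overnight at 37 C, 5% CO2, then compound added by pin tool for 6 hr; after PathHunter detection reagent and 60 min at room temperature, chemiluminescence from enzyme complementation was read.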

[18] = qHTS assay for small molecule agonists of the antioxidant response element (ARE) signaling pathway measured by Nrf2-dependant transcriptional activity - cell viability counter screen (AID 720653; active = well fitted curve in the direction sought with a large enough effect in the repeat runs; an effect the other way counts as inactive or inconclusive; note: % is set by controls: 0 for no effect and ±100 for the full control effect); conditions: ARE-bla HepG2 viability, CellTiter-Glo ATP luminescence, 16 h; stronger effect = lower value
How it was run: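 ARE-bla HepG2 cells (2,000/well) rested 5 hrs at 37C/5% CO2, then exposed to compounds in DMSO for 16 hrs. Viability was read in the same wells as intracellular ATP by luminescence, 30 min at room temperature after reagent addition.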

[19] = qHTS assay for cell viability of HEK293 cells (AID 743288); conditions: ATP luminescence (CellTiter-Glo), 18 h, stronger effect = lower value; note: % is set by controls: 0 for no effect and ±100 for the full control effect; nearly all actives have a fitted effect of over 50% in size
How it was run: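 Readout is luciferase-coupled ATP content (CellTiter-Glo luminescence, 30 min room temperature) as a measure of metabolically competent cells. Parental HEK293 cells were plated 5 h or more before compound addition, then treated 18 h at 37 C.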

[20] = qHTS assay for cell viability of the p53RE-bla HCT-116 cell line (AID 743292); note: % is set by controls: 0 for no effect and ±100 for the full control effect; nearly all actives have a fitted effect of over 55% in size
How it was run: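 After plating at 4,000 cells per well and a 5 h rest at 37 C, HCT-116 cells carrying p53RE-bla received test chemicals in DMSO. Sixteen hours later at 37 C, CellTiter-Glo was added and luminescence recorded following 30 min at room temperature.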

ClC=CCl
inactive: outcome [1] | Potency [2] | caspase-3 activation [3] -1.83% | outcome [4] | Potency [5] | outcome [6] | Potency [7] | Potency [8] | Potency [9] | Potency [10] | Potency [11] | Potency [12] | Potency [13] | Potency [14] | Potency [15] | Potency [16] | max response [17] -2.13% | max response [18] -14.4% | max response [19] -11.1% | Potency [20]

O=[N+]([O-])c1ccc(Cl)cc1
inactive: outcome [1] | Potency [2] | caspase-3 activation [3] -0.181% | outcome [4] | Potency [5] | outcome [6] | Potency [7] | Potency [8] | Potency [9] | Potency [10] | Potency [11] | Potency [12] | Potency [13] | Potency [14] | Potency [15] | Potency [16] | max response [17] -4.31% and 0.471% | max response [18] -7.74% and 0.776% | max response [19] 7.34% and -5.17% | Potency [20]

Nc1ccc(Oc2ccc(N)cc2)cc1
inactive: outcome [1] | Potency [2] | caspase-3 activation [3] -2.14% | outcome [4] | Potency [5] | outcome [6] | Potency [7] | Potency [8] | Potency [9] | Potency [10] | Potency [11] | Potency [12] | Potency [13] | Potency [14] | Potency [15] | Potency [16] | max response [17] -1.7% and -2.66% | max response [18] -2.21% and -13% | max response [19] -1.7% and -3.88% | Potency [20]

ClCC(Cl)CCl
inactive: outcome [1] | Potency [2] | caspase-3 activation [3] 1.26% | outcome [4] | Potency [5] | outcome [6] | Potency [7] | Potency [8] | Potency [9] | Potency [10] | Potency [11] | Potency [12] | Potency [13] | Potency [14] | Potency [15] | Potency [16] | max response [17] -4.72% and -1.22% | max response [18] 3.4% and -4.41% | max response [19] -3.69% and -5.22% | Potency [20]

CC(Cl)CCl (stereo not given)
inactive: outcome [1] | Potency [2] | caspase-3 activation [3] -1.21% | outcome [4] | Potency [5] | outcome [6] | Potency [7] | Potency [8] | Potency [9] | Potency [10] | Potency [11] | Potency [12] | Potency [13] | Potency [14] | Potency [15] | Potency [16] | max response [17] -4.11% | max response [18] -12.6% | max response [19] -4.06% | Potency [20]

C=CC(=O)OCC(C)C
inactive: outcome [1] | Potency [2] | caspase-3 activation [3] -0.317% | outcome [4] | Potency [5] | outcome [6] | Potency [7] | Potency [8] | Potency [9] | Potency [10] | Potency [11] | Potency [12] | Potency [13] | Potency [14] | Potency [15] | Potency [16] | max response [17] 3.76% | max response [18] -10.1% | max response [19] 2.29% | Potency [20]

O=[N+]([O-])c1cccc(O)c1
inactive: outcome [1] | Potency [2] | caspase-3 activation [3] 0.974% | outcome [4] | Potency [5] | outcome [6] | Potency [7] | Potency [8] | Potency [9] | Potency [10] | Potency [11] | Potency [12] | Potency [13] | Potency [14] | Potency [15] | Potency [16] | max response [17] -4.41% | max response [18] -0.267% | max response [19] -8.12% | Potency [20]

C=C(C)CCl
inactive: outcome [1] | Potency [2] | caspase-3 activation [3] -0.774% | outcome [4] | Potency [5] | outcome [6] | Potency [7] | Potency [8] | Potency [9] | Potency [10] | Potency [11] | Potency [12] | Potency [13] | Potency [14] | Potency [15] | Potency [16] | max response [17] 1.24% | max response [18] -2.48% | max response [19] -1.82% | Potency [20]

COc1ccc(C=O)cc1
inactive: outcome [1] | Potency [2] | caspase-3 activation [3] 1.65% | outcome [4] | Potency [5] | outcome [6] | Potency [7] | Potency [8] | Potency [9] | Potency [10] | Potency [11] | Potency [12] | Potency [13] | Potency [14] | Potency [15] | Potency [16] | max response [17] 2.57% | max response [18] 7.96% | max response [19] -1.3% | Potency [20]
